Measurements as given in the supplement of paper PMC7530171.
Where “and” joins values, the source holds several entries; their conditions need not be identical. Identical values can stand only once. Counter-ions that a name gives are not always drawn. ± gives the standard deviation.

Legend:
[1] = test system: THP-1; assay: THP-1 cell loss relative to DMSO control; higher = more host cell loss (toxicity); extreme values may be limits of the assay; conditions: 10 µM; 4 days; infection: M. tuberculosis H37Rv
Experimental: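 OICR kinase inhibitor library screened in duplicate at 10 uM against M. tuberculosis-infected THP-1 macrophages, 4 days at 37 C. THP-1 cell loss (cytotoxicity or loss of adherence) was quantified from Hoechst-stained nuclei counts by high-content imaging and normalised to the 1% DMSO control; 100 = complete loss of host cells.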

[2] = test system: THP-1 macrophages infected with Mycobacterium tuberculosis H37Rv; assay: intracellular M.tb growth inhibition relative to DMSO (0) and 4 uM bedaquiline (100); higher = stronger inhibition of intracellular bacterial growth; conditions: 10 µM; 4 days
Experimental: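 OICR kinase inhibitor library screened in duplicate at 10 uM against THP-1 macrophages (PMA-differentiated) infected with M. tuberculosis H37Rv-pTEC27 (tdTomato RFP), 4 days at 37 C. Rows with complete host cell loss (placeholder inhibition 0, cell loss 100) were removed.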

| Compound | THP-1 cell loss [1] | intracellular M.tb growth inhibition [2] |
| --- | --- | --- |
| CC#CC(=O)Nc1ccc2ncnc(Nc3cccc(Br)c3)c2c1 | 89.6 ± 15% | 3.12 ± 4.4% |
| CCN(CC)CCCCN1c2ccccc2Oc2ccc(Cl)cc21 [10-DEBC hydrochloride] | 29.4 ± 13% | 123 ± 1.9% |
| O=C1NC(=O)/C(=C/c2ccc(-c3ccc(F)cc3O)o2)S1 | 39.7 ± 23% | 25.3 ± 6.9% |
| Cc1ccc(NC(=O)c2ccc(CN3CCN(C)CC3)cc2)cc1Nc1nc(-c2cccnc2)cs1 [Masitinib mesylate] | 62.9 ± 7.5% | 95.5 ± 1.8% |
| Cc1csc(-c2nnc(Nc3ccc(Oc4ncccc4-c4ccnc(N)n4)cc3)c3ccccc23)c1 | 62.4 ± 53% | 126 ± 190% |
| COc1cc(Nc2ncc(F)c(Nc3ccc4c(n3)N(COP(=O)(O)O)C(=O)C(C)(C)O4)n2)cc(OC)c1OC | 59.6 ± 57% | 11 ± 16% |
| CCN(CCO)CCCOc1ccc2c(Nc3cc(CC(=O)Nc4cccc(F)c4)[nH]n3)ncnc2c1 | 7.76 ± 6.5% | -51.3 ± 83% |
| N#CC(=C(/N)Sc1ccccc1N)/C(C#N)=C(/N)Sc1ccccc1N | 39.2 ± 23% | 13.3 ± 58% |
| COc1cc2ncnc(Nc3ccc(O)cc3)c2cc1OC [Janex-1] | 10.7 ± 0.54% | -138 ± 210% |
| N#Cc1c(-c2ccccc2)cc(-c2cc(Br)ccc2O)[nH]c1=O | 8.6 ± 8.9% | 19.8 ± 17% |
| COc1cc(Nc2ncc3c(n2)-c2ccc(Cl)cc2C(c2c(F)cccc2OC)=NC3)ccc1C(=O)O | 8.63 ± 10% | -73.6 ± 120% |
| Cc1cc(Nc2ncc3cc(-c4c(Cl)cccc4Cl)c(=O)n(C)c3n2)ccc1F | 88.1 ± 17% | 4.79 ± 6.8% |
| CC1(C)CNc2cc(NC(=O)c3cccnc3NCc3ccncc3)ccc21 [Motesanib diphosphate salt] | 4.91 ± 6.9% | 44.9 ± 27% |
| Nc1cc(N)c(N)cc1N [FAK Inhibitor 14] | 11.9 ± 4% | 6.73 ± 56% |
| CC(C)(C)c1nc2c3cc[nH]c(=O)c3c3cc(F)ccc3c2[nH]1 [Merck-5] | 46.3 ± 11% | -268 ± 290% |
| CC(C)N(CCC(=O)c1ccc2ccccc2c1)Cc1ccccc1 | 3.99 ± 5.6% | 22.8 ± 6.8% |
| Cc1[nH]c(/C=C2\C(=O)Nc3ccc(S(=O)(=O)Cc4c(Cl)cccc4Cl)cc32)c(C)c1C(=O)N1CCC[C@@H]1CN1CCCC1 | 19.1 ± 12% | 51 ± 13% |
| NS(=O)(=O)c1nn2cc(-c3ccccc3)nc2s1 | 5.48 ± 7.7% | 42.3 ± 16% |
| COc1cc2ncnc(Nc3ccc(O)c(Br)c3)c2cc1OC | 15.2 ± 1.4% | 13.5 ± 42% |
| Cc1cc(C(=O)Nc2cc(Nc3ccc4c(/C=C/c5ccccn5)n[nH]c4c3)ccc2F)n(C)n1 | 54.6 ± 11% | -16.4 ± 71% |
| COc1ccc(-c2ccc3c(N4CCOC[C@@H]4C)nc(N4CCOC[C@@H]4C)nc3n2)cc1CO | 40.8 ± 2.5% | -202 ± 240% |
| Cc1cc(Nc2nc(N[C@@H](C)c3ccc(F)cc3)c(C#N)cc2F)n[nH]1 | 39 ± 9.1% | -124 ± 150% |

| Compound | THP-1 cell loss [1] | intracellular M.tb growth inhibition [2] |
| --- | --- | --- |
| CN1CCN(CCOc2cc(OC3CCOCC3)c3c(Nc4c(Cl)ccc5c4OCO5)ncnc3c2)CC1 | 20.5 ± 7% | 44.4 ± 16% |
| CO[C@@H]1[C@H](N(C)C(=O)c2ccccc2)C[C@H]2O[C@]1(C)n1c3ccccc3c3c4c(c5c6ccccc6n2c5c31)C(=O)NC4 | 30.8 ± 4.7% | 60.7 ± 13% |
| COc1ccc(-c2ccc3c(N4CCOCC4)nc(N4C[C@@H](C)O[C@@H](C)C4)nc3n2)cc1CO | 53.5 ± 18% | -282 ± 370% |
| O=C(O)c1ccc(-c2c[nH]c3ncc(-c4ccccc4)cc23)cc1C1CCCC1 | 9.42 ± 6.5% | -23.5 ± 47% |
| O=C1NC(=O)C(c2ccccc2[N+](=O)[O-])=C1Nc1ccc(O)c(Cl)c1 | 3.73 ± 5.3% | -38.8 ± 82% |
| Cc1ccc(NC(=O)c2cccc(N(C)C)c2)cc1NC(=O)c1ccc(O)cc1 | 3.71 ± 3.8% | 36 ± 37% |
| CO[C@H]1C[C@@H]2CC[C@@H](C)[C@@](O)(O2)C(=O)C(=O)N2CCCC[C@H]2C(=O)O[C@H]([C@H](C)C[C@@H]2CC[C@@H](OC(=O)C(C)(CO)CO)[C@H](OC)C2)CC(=O)[C@H](C)/C=C(\C)[C@@H](O)[C@@H](OC)C(=O)[C@H](C)C[C@H](C)/C=C/C=C/C=C/1C [Temsirolimus] | 43 ± 2% | -22.8 ± 24% |
| Oc1c2ccccc2c2c3c(cccc13)N=N2 | 19.8 ± 16% | 12.9 ± 20% |
| Cc1cc(Nc2nc(N[C@@H](C)c3ncc(F)cn3)ncc2Cl)[nH]n1 |  | -234 ± 120% |
| NS(=O)(=O)c1ccc(Nc2nc(OCC3CCCCC3)c3[nH]cnc3n2)cc1 | 0.876 ± 1.2% | 15.4 ± 41% |
| O=C(O)c1cc(N(Cc2ccccc2O)Cc2cc(O)ccc2O)ccc1O [Lavendustin A] |  | 10.4 ± 41% |
| O=C1NCc2c1c1c3ccccc3[nH]c1c1[nH]c3ccccc3c21 |  | 37.2 ± 30% |
| NC(=O)c1ccc2nc(-c3ccc(Oc4ccc(Cl)cc4)cc3)[nH]c2c1 [Chk2 Inhibitor II] |  | 38.6 ± 14% |
| Cn1c2ccccc2c2c3c(c4c5ccccc5n(CCC#N)c4c21)CNC3=O | 32.2 ± 18% | -29.9 ± 36% |
| COc1cc2ncnc(Nc3ccc(Oc4ccccc4)cc3)c2cc1OC | 0% | 41.9 ± 47% |
| COc1cc(Nc2c(C#N)cnc3cc(OCCCN4CCN(C)CC4)c(OC)cc23)c(Cl)cc1Cl [Bosutinib] |  | 109 ± 1.8% |
| Nc1ncnc2n[nH]c(Nc3ccc(F)cc3)c12 | 24% and 11% | -2.38% and 4.47% |
| CN1CCC(CNc2ccc3ncc(-c4cccc(OC(F)(F)F)c4)n3n2)CC1 | 55.8 ± 30% | 89.1 ± 24% |
| Cn1cnc2c(F)c(Nc3ccc(Br)cc3Cl)c(C(=O)NOCCO)cc21 | 82.3 ± 9.6% | 6.79 ± 5.7% |
| CS(=O)(=O)c1cccc(CNc2nc(Nc3ccc4c(c3)CCC(=O)N4)ncc2C(F)(F)F)c1 | 56.3 ± 6% | -96.4 ± 26% |
| Cc1ccc(NC(=O)c2ccc(CN3CCN(C)CC3)cc2)cc1Nc1nccc(-c2cccnc2)n1 [Imatinib Mesylate] |  | 54.9 ± 5% |
| COc1cc2/c(=N/c3ccc(Br)cc3F)nc[nH]c2cc1OCC1CCN(C)CC1 [Vandetanib] | 40.7 ± 6.5% | 64.1 ± 6.5% |

| Compound | THP-1 cell loss [1] | intracellular M.tb growth inhibition [2] |
| --- | --- | --- |
| Cn1c(=O)c(Oc2ccc(F)cc2F)cc2cnc(NC3CCOCC3)nc21 | 17.2 ± 6.1% | -140 ± 130% |
| CC(NC(=O)C(C#N)=Cc1ccc(O)c(O)c1)c1ccccc1 (centres undefined) [Tyrphostin B44] | 3.72 ± 5.3% | -7.66 ± 34% |
| COc1cc2nccc(Oc3ccc(NC(=O)NC4CC4)c(Cl)c3)c2cc1C(N)=O |  | -42.3 ± 140% |
| CCn1c(-c2nonc2N)nc2cnc(Oc3cccc(NC(=O)c4ccc(OCCN5CCOCC5)cc4)c3)cc21 |  | 54.4 ± 77% |
| Cn1cncc1[C@@](N)(c1ccc(Cl)cc1)c1ccc2c(c1)c(-c1cccc(Cl)c1)cc(=O)n2C [Tipifarnib] | 29.6 ± 27% | 3.85 ± 56% |
| OCCn1cc(-c2ccc3c(c2)CC/C3=N\O)c(-c2ccncc2)n1 | 9.27 ± 7.9% | -91.1 ± 160% |
| C#Cc1cccc(Nc2ncnc3cc(OCCOC)c(OCCOC)cc23)c1 [Erlotinib HCl] | 5.26 ± 7.4% | -17.4 ± 52% |
| COc1cc2nccc(Oc3ccc(NC(=O)Nc4ccc(F)cc4F)c(F)c3)c2cc1OC | 8.51 ± 5.2% | 25.2 ± 4.6% |
| Cc1ccc(-n2nc(C(C)(C)C)cc2NC(=O)Nc2ccc(OCCN3CCOCC3)c3ccccc23)cc1 | 50 ± 71% | -1.53 ± 2.2% |
| COc1nccc(-c2c(-c3ccc(F)cc3)ncn2C2CCNCC2)n1 | 4.97 ± 0.45% | -58.3 ± 93% |
| Nc1ccc(-c2cccc3c(=O)cc(N4CCOCC4)oc23)cc1 |  | -49 ± 35% |
| COC(=O)c1ccc2c(c1)NC(=O)/C2=C(\Nc1ccc(N(C)C(=O)CN2CCN(C)CC2)cc1)c1ccccc1 |  | -144 ± 210% |
| CO[C@H]1C[C@@H]2CC[C@@H](C)[C@@](O)(O2)C(=O)C(=O)N2CCCC[C@H]2C(=O)O[C@H]([C@H](C)C[C@@H]2CC[C@@H](OCCO)[C@H](OC)C2)CC(=O)[C@H](C)/C=C(\C)[C@@H](O)[C@@H](OC)C(=O)[C@H](C)C[C@H](C)/C=C/C=C/C=C/1C [Everolimus] | 22 ± 0.045% | 3.03 ± 13% |
| O=S(=O)(c1cccc2c(Cl)cccc12)N1CCCNCC1 [ML 9 hydrochloride] | 31.1 ± 21% | -14 ± 4.8% |
| Cn1cc(-c2cnc3ccc4ccc(CS(=O)(=O)NCc5ccccn5)cc4c(=O)c3c2)cn1 |  | -162 ± 230% |
| Cc1cc(F)c(Nc2ncnc3cc(OCc4ccccc4)ccc23)cc1O |  | 38.8 ± 33% |
| Cc1cn(-c2cc(NC(=O)c3ccc(C)c(Nc4nccc(-c5cccnc5)n4)c3)cc(C(F)(F)F)c2)cn1 [Nilotinib] | 75.3 ± 35% | -5.88 ± 8.3% |
| COc1cc2ncnc(Nc3ccc(Cl)cc3F)c2cc1OC | 0.676 ± 0.63% | 48.4 ± 20% |
| CCN(CC)CCNC(=O)c1c(C)[nH]c(/C=C2\C(=O)Nc3ccc(F)cc32)c1C [Sunitinib Malate] |  | -45.8 ± 29% |
| CO[C@@H](C(=O)N1Cc2[nH]nc(NC(=O)c3ccc(N4CCN(C)CC4)cc3)c2C1)c1ccccc1 |  | -228 ± 250% |
